# Measured values: ChEMBL document CHEMBL3988442, “University of Dundee, Small-Polar-MMV Screening Library” (2021)
# Hit rate of the full screen: of about 48,000 compounds, about 13,000 (27%) showed an effect of 50% or more. This is one part of the list.
# Tested on: Wolbachia pipientis
# Assay: Anti-Wolbachia Cell-Based Screen
# Assay type: functional
# Parameters: scale not given: in the data most compounds retested in dose-response had high values
# Details: 5 µM
row,Structure (SMILES),Percent Effect
1,Cn1nc(CN2CCCCC2)c2c1CN(Cc1ccoc1)C2.O=C(O)C(F)(F)F.O=C(O)C(F)(F)F,-5.276%
2,Cn1cc(Cl)c(CN2CCn3nc(C(=O)N4CCCC4)cc3C2)n1,-5.174%
3,O=C(Cc1cccc(F)c1)NCCCNC(=O)c1cccc(O)c1,95%
4,CCCC(=O)N1CCCC(c2cc3cccnc3c(O)n2)C1 (stereo not drawn),167%
5,CCc1cnc(CNC(=O)N2CCCC(C(=O)NC)C2)s1 (stereo not drawn),-0.4435%
6,CCOc1ccc(CN2C(=O)CC(CC)(CC)C2=O)nc1,8.891%
7,COC1COC2(CCN(Cc3ccccc3Cl)CC2)C1.O=C(O)C(F)(F)F (stereo not drawn),-10.24%
8,CCSc1ccccc1C(=O)N1CCC(S(=O)(=O)c2nncn2C)CC1,-2.113%
9,CCOC(=O)CC1CCCCN1C(=O)c1cnc(C)cn1 (stereo not drawn),6.285%
10,CCOC(=O)[C@]12CCCN(Cc3ccsc3)C[C@H]1CN(CCOC)C2.O=C(O)C(F)(F)F.O=C(O)C(F)(F)F,-11.63%
11,COc1ccc(OC)c(C(O)CN2CCN(C3CCCC3)CC2)c1 (stereo not drawn),3.384%
12,CC(C(=O)N1CCN(c2ccccc2Cl)CC1)n1cncn1 (stereo not drawn),9.073%
13,Cc1csc(C2CCCCN2C(=O)CN(C)Cc2ccccc2)n1 (stereo not drawn),-0.5019%
14,CC(=O)NCCn1ccnc1-c1cccc(C(C)N(C)C)c1 (stereo not drawn),4.198%
15,Cl.OC[C@H]1CC[C@]2(CC1)CN(Cc1ccccn1)Cc1ccccc1O2,-8.81%
16,Nc1ncncc1-c1noc([C@@H]2CCCN2Cc2cccnc2)n1,-7.414%
17,CC1CCCN(C(=O)c2csc(S(N)(=O)=O)c2)CC1 (stereo not drawn),-10.27%
18,Cn1cccc1C(=O)N1CCc2ncnc(N3CCOCC3)c2CC1,-2.151%
19,CC(C)Nc1nc(N2CCCC2)nc2c1CN(C(C)C)CC2,4.85%
20,Cc1ccccc1CN1CCC(CNc2ncnc3c2CCNCC3)C1 (stereo not drawn),119.4%
21,COc1cccc(CCC2CCCN(C(=O)c3ccccn3)C2)c1 (stereo not drawn),-14.56%
22,CC(=O)N(Cc1ncc(C)o1)C1CCN(CCc2cccs2)C1 (stereo not drawn),95.79%
23,O=C(c1cn(Cc2ccc(Cl)cc2)nn1)N1CCCO1,-12.44%
24,CCc1cnc(N2CC[C@H]3[C@H]2CC(=O)N3c2cccnc2)nc1.O=C(O)C(F)(F)F.O=C(O)C(F)(F)F,-6.023%
25,Cc1cccnc1CNC(=O)NC(C)Cc1c(C)nn(C)c1C (stereo not drawn),-5.579%
26,CCc1nnc2n1CCN(Cc1csc(NC(C)=O)n1)C2,125.2%
27,CC1(C)CNC(=O)c2nc(-c3nnn[nH]3)[nH]c2C1,23.12%

row,Structure (SMILES),Percent Effect
1,Cc1cccc(-c2noc([C@@H]3C[C@@H](O)CN3Cc3ccc(CO)o3)n2)c1,5.801%
2,Cc1ccc2c(c1)CN(C(=O)c1cnc(C)cn1)C(CN(C)C)CO2.Cl (stereo not drawn),102.7%
3,O=C1NCCCCC1NC(=O)N1CCCc2ccccc21 (stereo not drawn),0.9845%
4,O=S(=O)(C1CC1)N1CCC2(CC1)COC(COc1ccccn1)C2 (stereo not drawn),3.051%
5,Cc1csc(N2CCN(C(=O)Cc3ccsc3)CC2)n1,4.933%
6,COc1ccc(NC(=O)Cn2nc(C)c(C(C)=O)c2C)cc1,9.099%
7,Cc1ncsc1CCC(=O)N1CCn2cccc2C1c1cccnc1 (stereo not drawn),2.617%
8,Cc1noc([C@@]23CCO[C@@H]2CCN(S(=O)(=O)c2cccnc2)C3)n1,103%
9,CCN(Cc1nc(C2CC2)no1)Cc1ccc(C#N)cc1F,-4.842%
10,CN(C)CCN1CCOCC2(CCCN(C(=O)c3ccoc3)C2)C1.O=C(O)C(F)(F)F.O=C(O)C(F)(F)F (stereo not drawn),-7.918%
11,Cc1ccc(N2Cc3nc(=O)[nH]n3C2=O)cc1,-1.797%
12,Cc1nc(C)c(CC(=O)Nc2nnc(C)s2)c(=O)[nH]1,-6.123%
13,Cc1nc(Cc2ccc(F)cc2)cc(C2COCCN2)n1.Cl (stereo not drawn),104.2%
14,Cc1ccc2nc(CSCC(=O)Nc3nnc(C(C)C)s3)cc(=O)n2c1,91.49%
15,COCCNC(=O)[C@H]1C[C@@H]2CCN(Cc3nccs3)C[C@H]2O1.O=C(O)C(F)(F)F,2.995%
16,CN(C1CCN(c2ccccn2)CC1)S(=O)(=O)c1ccc(F)cc1,18.41%
17,Cc1ncccc1NC(=O)[C@@H]1CCO[C@@H]2CCN(c3ccccc3)C[C@@H]21.O=C(O)C(F)(F)F.O=C(O)C(F)(F)F,108.5%
18,CCC[C@@H]1CN(Cc2ccc(C(F)(F)F)nc2)C[C@H]1NS(C)(=O)=O,-0.637%
19,COCC(=O)N1CCCN(c2ncnc3c2CCNCC3)CC1,1.266%
20,Cn1cc(CN(C(=O)c2ccc(O)c(Cl)c2)C2CC2)cn1,100.3%
21,CN1CCN(c2ncnc3c2CCN(Cc2nccn2C)CC3)CC1,-1.995%
22,O=C(NCC1Cn2nnc(-c3ccsc3)c2CO1)N1CCCC1 (stereo not drawn),-5.299%
23,CC(C)N1CCN(C)CC(Cc2cc(N(C)C)ncn2)C1 (stereo not drawn),93.36%
24,FC(F)(F)CCc1ccnc(N2CCN(Cc3ccccn3)CC2)n1,5.215%
25,CCN(CC(=O)NC)C(=O)c1cc(-c2cccc(Cl)c2)no1,-2.874%
26,Cc1nccn1CCCN1CCC2(CCC(=O)N(CC3CC3)C2)CC1,94.75%
